# Data taken from article PMC7862700, “An all-to-all approach to the identification of sequence-specific readers for epigenetic DNA modifications on cytosine”.
# How the values were obtained:
# Experiment in all cases: DAPPL (digital affinity profiling via proximity ligation, sequencing); 10 mM Tris-HCl pH 7.5, 50 mM NaCl, 1 mM DTT, 4% glycerol, room temperature, 30 min; GST-TFs on glutathione beads, 16-mer random dsDNA library, 0.1% formaldehyde crosslink after washing; high values mean tight binding
# FEV = target: T1, FEV (Homo sapiens, UniProt Q99581 1-238); conditions: protein: recombinant; tags: N-terminal GST; dsDNA, one strand shown
# T1 sequence: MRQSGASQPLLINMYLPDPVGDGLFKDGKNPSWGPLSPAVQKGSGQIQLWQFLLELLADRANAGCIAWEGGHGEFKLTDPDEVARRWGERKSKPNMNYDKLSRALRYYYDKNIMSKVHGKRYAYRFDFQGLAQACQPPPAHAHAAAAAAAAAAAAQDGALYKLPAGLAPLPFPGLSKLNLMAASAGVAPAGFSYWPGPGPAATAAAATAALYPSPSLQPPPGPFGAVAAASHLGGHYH
# In short: (§1)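 Pools of DNA-barcoded human transcription factors, expressed in yeast as GST fusions on glutathione beads and combined with a tag-only sample, were incubated with 200 nmole of a 16-mer random double-stranded DNA library. Incubation took 30 min at room temperature in Tris/NaCl/DTT/glycerol buffer and was followed by washing, 0.1% formaldehyde crosslinking, proximity ligation (BsaI/T4 ligase, 1 h, 37 °C), PCR amplification and sequencing on an Illumina NextSeq500. Binding signal is the ratio of a hexamer's read frequency for a factor to its frequency for the tag-only sample.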
# ETV5 = ETV5 (Homo sapiens, UniProt P41161 1-510); conditions: protein: recombinant; tags: N-terminal GST; dsDNA, one strand shown
# Chain of ETV5 (P41161 whole entry): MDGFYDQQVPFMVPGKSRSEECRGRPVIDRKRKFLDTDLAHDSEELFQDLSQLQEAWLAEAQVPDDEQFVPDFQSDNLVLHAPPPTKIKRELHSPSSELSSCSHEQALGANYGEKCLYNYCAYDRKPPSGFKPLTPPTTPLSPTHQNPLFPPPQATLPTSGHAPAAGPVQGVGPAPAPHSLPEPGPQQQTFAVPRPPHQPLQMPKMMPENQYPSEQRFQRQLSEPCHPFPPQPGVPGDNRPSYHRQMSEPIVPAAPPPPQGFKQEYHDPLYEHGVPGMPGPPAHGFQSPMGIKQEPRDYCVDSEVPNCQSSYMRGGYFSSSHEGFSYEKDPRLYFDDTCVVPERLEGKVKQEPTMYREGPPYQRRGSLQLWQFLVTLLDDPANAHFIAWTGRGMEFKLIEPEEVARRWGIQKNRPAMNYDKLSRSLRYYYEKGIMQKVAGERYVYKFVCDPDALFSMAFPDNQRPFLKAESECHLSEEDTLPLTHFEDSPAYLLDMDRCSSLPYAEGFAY
# In short: as §1
# HSF1 = HSF1 (Homo sapiens, UniProt Q00613 1-529); conditions: protein: recombinant; tags: N-terminal GST; chain copies: 3; dsDNA, one strand shown
# Chain of HSF1 (Q00613 whole entry): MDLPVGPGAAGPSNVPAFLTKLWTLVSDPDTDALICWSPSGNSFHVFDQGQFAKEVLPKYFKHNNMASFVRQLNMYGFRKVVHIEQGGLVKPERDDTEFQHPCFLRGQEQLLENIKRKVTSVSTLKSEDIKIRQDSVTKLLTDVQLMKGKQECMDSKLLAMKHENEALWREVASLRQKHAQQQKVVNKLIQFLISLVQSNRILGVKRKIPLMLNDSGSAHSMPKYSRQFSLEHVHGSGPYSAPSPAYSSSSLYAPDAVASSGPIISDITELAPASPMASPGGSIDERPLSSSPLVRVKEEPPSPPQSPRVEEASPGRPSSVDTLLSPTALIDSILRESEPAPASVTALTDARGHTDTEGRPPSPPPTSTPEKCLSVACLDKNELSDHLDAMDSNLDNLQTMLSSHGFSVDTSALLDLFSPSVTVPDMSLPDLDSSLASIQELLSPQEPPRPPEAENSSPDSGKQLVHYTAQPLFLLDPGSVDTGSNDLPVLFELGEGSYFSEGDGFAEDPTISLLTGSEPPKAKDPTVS
# In short: as §1
# SPIC = target: T2, SPIC (Homo sapiens, UniProt Q8N5J4 1-248); conditions: protein: recombinant; tags: N-terminal GST; dsDNA, one strand shown
# T2 sequence: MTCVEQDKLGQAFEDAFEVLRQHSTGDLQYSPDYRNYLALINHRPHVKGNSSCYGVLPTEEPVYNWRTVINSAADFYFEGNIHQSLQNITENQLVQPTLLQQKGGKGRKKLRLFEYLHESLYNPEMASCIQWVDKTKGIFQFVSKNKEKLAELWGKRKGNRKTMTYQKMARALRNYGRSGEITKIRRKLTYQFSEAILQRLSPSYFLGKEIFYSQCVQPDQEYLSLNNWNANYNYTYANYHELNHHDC
# In short: as §1
# ELF4 = ELF4 (Homo sapiens, UniProt Q99607 1-663); conditions: protein: recombinant; tags: N-terminal GST; dsDNA, one strand shown
# Chain of ELF4 (Q99607 whole entry): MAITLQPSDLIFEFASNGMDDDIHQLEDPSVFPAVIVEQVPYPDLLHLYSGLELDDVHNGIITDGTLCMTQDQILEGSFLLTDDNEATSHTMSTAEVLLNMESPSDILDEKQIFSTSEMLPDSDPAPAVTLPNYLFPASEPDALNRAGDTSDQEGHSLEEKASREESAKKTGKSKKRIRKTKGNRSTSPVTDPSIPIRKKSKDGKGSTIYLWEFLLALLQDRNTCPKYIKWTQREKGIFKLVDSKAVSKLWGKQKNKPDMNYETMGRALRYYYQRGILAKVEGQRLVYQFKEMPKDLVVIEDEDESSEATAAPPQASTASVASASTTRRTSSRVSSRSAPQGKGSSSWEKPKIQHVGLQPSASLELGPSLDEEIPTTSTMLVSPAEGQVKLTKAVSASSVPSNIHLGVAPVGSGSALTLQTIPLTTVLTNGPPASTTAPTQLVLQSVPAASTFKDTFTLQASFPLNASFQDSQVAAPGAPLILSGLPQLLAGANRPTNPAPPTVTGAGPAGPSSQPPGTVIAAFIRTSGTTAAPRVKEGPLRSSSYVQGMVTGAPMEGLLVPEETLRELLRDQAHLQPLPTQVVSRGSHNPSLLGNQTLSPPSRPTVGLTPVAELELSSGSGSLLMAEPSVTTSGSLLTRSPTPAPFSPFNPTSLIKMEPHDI
# In short: as §1
# ELK4 = target: T3, ELK4 (Homo sapiens, UniProt P28324-2 1-405); conditions: protein: recombinant; tags: N-terminal GST; dsDNA, one strand shown
# T3 sequence: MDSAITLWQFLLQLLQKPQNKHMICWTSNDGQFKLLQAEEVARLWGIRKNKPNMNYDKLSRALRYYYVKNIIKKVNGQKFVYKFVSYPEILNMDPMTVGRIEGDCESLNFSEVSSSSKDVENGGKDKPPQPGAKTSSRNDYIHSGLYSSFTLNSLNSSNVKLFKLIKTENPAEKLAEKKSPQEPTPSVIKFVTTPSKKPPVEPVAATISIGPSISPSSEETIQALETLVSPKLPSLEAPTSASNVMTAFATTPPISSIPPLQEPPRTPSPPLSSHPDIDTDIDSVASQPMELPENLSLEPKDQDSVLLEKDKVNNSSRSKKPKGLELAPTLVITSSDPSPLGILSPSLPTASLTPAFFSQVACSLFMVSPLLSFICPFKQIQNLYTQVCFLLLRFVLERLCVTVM
# In short: as §1
# ETV2 = target: T4, ETV2 (Homo sapiens, UniProt O00321 1-342); conditions: protein: recombinant; tags: N-terminal GST; dsDNA, one strand shown
# T4 sequence: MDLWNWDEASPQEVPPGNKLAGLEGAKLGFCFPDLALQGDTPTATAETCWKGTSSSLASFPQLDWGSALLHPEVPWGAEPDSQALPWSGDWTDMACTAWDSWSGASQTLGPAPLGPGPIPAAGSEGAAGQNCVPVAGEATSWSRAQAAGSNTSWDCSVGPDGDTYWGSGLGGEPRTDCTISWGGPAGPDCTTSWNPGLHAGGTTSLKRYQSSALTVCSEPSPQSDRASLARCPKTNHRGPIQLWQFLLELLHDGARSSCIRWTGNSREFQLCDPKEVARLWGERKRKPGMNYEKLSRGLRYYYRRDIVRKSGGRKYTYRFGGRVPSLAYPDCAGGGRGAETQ
# In short: as §1
# ELF3 = target: T5, ELF3 (Homo sapiens, UniProt P78545 1-371); conditions: protein: recombinant; tags: N-terminal GST; dsDNA, one strand shown
# T5 sequence: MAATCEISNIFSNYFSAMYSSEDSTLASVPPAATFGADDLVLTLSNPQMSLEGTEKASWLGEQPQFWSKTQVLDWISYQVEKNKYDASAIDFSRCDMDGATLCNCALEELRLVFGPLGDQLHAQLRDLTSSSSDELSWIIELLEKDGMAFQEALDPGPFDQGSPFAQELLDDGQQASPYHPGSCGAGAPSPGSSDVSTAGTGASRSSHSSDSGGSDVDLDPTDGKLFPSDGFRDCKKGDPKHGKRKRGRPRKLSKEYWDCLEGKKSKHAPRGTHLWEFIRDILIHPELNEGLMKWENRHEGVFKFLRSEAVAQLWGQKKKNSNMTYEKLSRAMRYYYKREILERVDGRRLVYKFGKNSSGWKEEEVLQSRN
# In short: as §1
# CRX = CRX (Homo sapiens, UniProt O43186 1-299); conditions: protein: recombinant; tags: N-terminal GST; dsDNA, one strand shown
# Chain of CRX (O43186 whole entry): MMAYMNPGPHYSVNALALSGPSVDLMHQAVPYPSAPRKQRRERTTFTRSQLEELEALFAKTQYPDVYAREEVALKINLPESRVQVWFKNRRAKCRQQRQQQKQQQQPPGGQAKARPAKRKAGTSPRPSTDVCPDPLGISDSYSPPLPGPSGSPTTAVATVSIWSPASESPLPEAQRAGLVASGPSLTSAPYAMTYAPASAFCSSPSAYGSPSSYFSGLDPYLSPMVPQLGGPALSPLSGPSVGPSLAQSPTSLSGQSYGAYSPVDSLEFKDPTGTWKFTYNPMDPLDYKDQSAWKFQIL
# In short: as §1
# ETV1 = ETV1 (Homo sapiens, UniProt P50549 1-477); conditions: protein: recombinant; tags: N-terminal GST; dsDNA, one strand shown
# Chain of ETV1 (P50549 whole entry): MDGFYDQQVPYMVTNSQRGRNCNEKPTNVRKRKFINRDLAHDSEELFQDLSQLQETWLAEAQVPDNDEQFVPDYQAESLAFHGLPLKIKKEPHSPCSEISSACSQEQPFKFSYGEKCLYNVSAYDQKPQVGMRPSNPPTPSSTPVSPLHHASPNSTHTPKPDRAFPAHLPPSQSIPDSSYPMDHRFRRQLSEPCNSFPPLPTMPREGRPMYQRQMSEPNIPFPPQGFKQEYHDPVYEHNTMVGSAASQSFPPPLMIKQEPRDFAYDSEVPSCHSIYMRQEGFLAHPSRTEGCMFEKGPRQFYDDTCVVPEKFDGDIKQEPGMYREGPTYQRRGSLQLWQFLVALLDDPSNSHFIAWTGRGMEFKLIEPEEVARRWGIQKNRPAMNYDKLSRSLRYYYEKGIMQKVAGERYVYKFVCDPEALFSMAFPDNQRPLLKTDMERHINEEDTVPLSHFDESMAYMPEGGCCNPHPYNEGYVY
# In short: as §1
# ERF = target: T6, ERF (Homo sapiens, UniProt P50548 1-548); conditions: protein: recombinant; tags: N-terminal GST; dsDNA, one strand shown
# T6 sequence: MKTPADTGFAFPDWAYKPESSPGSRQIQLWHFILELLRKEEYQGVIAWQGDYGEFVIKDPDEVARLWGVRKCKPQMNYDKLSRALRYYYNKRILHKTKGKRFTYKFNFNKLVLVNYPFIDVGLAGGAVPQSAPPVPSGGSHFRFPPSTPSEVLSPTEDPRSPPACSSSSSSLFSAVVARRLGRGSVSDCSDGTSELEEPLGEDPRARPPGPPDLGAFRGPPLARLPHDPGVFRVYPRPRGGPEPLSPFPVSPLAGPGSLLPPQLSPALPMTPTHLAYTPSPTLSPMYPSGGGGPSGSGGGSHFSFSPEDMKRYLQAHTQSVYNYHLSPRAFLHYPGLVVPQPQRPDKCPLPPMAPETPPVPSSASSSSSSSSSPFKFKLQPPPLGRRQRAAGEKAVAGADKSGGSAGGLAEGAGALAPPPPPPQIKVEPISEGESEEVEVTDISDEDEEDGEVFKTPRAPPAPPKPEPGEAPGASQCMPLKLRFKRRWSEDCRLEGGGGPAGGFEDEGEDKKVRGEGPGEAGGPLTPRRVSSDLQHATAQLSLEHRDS
# In short: as §1
# ETV3L = target: T7, ETV3L (Homo sapiens, UniProt Q6ZN32 1-361); conditions: protein: recombinant; tags: N-terminal GST; dsDNA, one strand shown
# T7 sequence: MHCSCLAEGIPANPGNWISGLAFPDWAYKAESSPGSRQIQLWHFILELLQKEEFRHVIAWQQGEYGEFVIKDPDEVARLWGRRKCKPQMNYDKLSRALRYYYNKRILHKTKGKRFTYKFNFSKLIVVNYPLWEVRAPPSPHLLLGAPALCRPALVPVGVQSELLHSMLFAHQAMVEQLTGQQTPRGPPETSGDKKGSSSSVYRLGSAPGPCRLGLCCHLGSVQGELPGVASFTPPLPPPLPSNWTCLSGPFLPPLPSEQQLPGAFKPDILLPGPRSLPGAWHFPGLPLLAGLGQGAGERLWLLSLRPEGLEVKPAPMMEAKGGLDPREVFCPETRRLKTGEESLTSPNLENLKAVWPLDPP
# In short: as §1
# ETS2 = target: T8, ETS2 (Homo sapiens, UniProt P15036 1-469); conditions: protein: recombinant; tags: N-terminal GST; dsDNA, one strand shown
# T8 sequence: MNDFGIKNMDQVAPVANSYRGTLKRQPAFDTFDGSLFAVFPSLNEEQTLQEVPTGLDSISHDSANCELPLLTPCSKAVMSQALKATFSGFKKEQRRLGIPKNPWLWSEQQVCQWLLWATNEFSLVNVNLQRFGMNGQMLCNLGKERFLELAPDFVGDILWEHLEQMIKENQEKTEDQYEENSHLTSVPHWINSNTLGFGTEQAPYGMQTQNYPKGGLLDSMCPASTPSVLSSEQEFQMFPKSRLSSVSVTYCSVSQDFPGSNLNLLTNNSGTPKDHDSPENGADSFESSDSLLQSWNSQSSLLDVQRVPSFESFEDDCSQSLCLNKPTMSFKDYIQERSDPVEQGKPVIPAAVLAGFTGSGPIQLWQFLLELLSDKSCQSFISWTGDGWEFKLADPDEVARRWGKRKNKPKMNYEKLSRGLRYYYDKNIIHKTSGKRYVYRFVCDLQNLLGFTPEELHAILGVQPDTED
# In short: as §1
# SPDEF = target: T9, SPDEF (Homo sapiens, UniProt O95238 1-335); conditions: protein: recombinant; tags: N-terminal GST; dsDNA, one strand shown
# T9 sequence: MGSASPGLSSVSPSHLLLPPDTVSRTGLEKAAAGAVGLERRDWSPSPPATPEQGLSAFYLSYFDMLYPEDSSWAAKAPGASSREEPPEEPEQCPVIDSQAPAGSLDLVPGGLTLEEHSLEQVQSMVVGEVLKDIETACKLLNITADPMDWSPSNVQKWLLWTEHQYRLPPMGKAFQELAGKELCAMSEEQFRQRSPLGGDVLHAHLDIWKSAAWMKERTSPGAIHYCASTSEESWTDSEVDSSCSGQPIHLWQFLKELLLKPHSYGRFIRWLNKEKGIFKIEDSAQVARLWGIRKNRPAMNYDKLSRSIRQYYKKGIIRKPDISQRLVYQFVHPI
# In short: as §1
# ETV7 = target: T10, ETV7 (Homo sapiens, UniProt Q9Y603 1-341); conditions: protein: recombinant; tags: N-terminal GST; dsDNA, one strand shown
# T10 sequence: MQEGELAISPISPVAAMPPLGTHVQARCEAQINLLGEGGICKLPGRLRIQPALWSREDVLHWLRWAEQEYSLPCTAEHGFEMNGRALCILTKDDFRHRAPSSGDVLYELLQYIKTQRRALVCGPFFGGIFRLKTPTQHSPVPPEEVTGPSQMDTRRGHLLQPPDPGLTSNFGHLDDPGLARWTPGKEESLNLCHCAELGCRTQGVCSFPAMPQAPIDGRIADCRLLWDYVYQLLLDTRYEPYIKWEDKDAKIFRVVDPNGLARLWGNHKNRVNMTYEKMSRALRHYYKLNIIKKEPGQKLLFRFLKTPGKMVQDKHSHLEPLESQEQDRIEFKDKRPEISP
# In short: as §1
# ELF5 = target: T11, ELF5 (Homo sapiens, UniProt Q9UKW6-2 1-255); conditions: protein: recombinant; tags: N-terminal GST; dsDNA, one strand shown
# T11 sequence: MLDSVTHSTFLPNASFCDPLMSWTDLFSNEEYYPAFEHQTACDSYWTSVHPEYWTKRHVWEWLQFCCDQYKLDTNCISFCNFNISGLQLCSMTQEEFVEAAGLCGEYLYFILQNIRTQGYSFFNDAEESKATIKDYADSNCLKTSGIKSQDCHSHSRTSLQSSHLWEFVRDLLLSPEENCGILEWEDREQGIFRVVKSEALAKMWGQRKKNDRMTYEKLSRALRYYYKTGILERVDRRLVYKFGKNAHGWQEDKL
# In short: as §1
# ETV3 = target: T12, ETV3 (Homo sapiens, UniProt P41162-2 1-143); conditions: protein: recombinant; tags: N-terminal GST; dsDNA, one strand shown
# T12 sequence: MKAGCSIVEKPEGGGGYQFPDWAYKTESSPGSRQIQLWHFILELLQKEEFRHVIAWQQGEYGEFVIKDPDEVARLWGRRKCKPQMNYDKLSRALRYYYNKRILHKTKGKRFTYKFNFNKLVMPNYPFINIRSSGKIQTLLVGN
# In short: as §1
# ETV6 = ETV6 (Homo sapiens, UniProt P41212 1-452); conditions: protein: recombinant; tags: N-terminal GST; dsDNA, one strand shown
# Chain of ETV6 (P41212 whole entry): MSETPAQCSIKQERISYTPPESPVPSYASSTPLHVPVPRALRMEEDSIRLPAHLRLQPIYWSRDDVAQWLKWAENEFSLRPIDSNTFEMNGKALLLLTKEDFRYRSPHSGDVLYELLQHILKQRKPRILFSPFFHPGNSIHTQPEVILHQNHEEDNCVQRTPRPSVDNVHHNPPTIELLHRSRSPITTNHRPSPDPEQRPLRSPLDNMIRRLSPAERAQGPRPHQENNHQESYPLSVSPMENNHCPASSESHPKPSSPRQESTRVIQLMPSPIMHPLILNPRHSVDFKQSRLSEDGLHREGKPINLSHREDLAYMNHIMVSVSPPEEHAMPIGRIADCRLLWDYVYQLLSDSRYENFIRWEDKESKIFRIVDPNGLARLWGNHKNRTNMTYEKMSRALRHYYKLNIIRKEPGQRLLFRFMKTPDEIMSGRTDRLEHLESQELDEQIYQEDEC
# In short: as §1
sequence,measurement,setting,value
TTCCGC,binding signal,FEV,"3.1 fold enrichment (6-mer frequency, TF over GST control)"
same,binding signal,ETV5,"3.42 fold enrichment (6-mer frequency, TF over GST control)"
same,binding signal,HSF1,"1.34 fold enrichment (6-mer frequency, TF over GST control)"
same,binding signal,SPIC,"3.62 fold enrichment (6-mer frequency, TF over GST control)"
same,binding signal,ELF4,"2.82 fold enrichment (6-mer frequency, TF over GST control)"
same,binding signal,ELK4,"2.57 fold enrichment (6-mer frequency, TF over GST control)"
same,binding signal,ETV2,"2.79 fold enrichment (6-mer frequency, TF over GST control)"
same,binding signal,ELF3,"3.06 fold enrichment (6-mer frequency, TF over GST control)"
same,binding signal,CRX,"1.26 fold enrichment (6-mer frequency, TF over GST control)"
same,binding signal,ETV1,"3.17 fold enrichment (6-mer frequency, TF over GST control)"
same,binding signal,ERF,"2.75 fold enrichment (6-mer frequency, TF over GST control)"
same,binding signal,ETV3L,"2.9 fold enrichment (6-mer frequency, TF over GST control)"
same,binding signal,ETS2,"3.21 fold enrichment (6-mer frequency, TF over GST control)"
same,binding signal,SPDEF,"2.77 fold enrichment (6-mer frequency, TF over GST control)"
same,binding signal,ETV7,"3.02 fold enrichment (6-mer frequency, TF over GST control)"
same,binding signal,ELF5,"4.41 fold enrichment (6-mer frequency, TF over GST control)"
same,binding signal,ETV3,"3.37 fold enrichment (6-mer frequency, TF over GST control)"
same,binding signal,ETV6,"3.62 fold enrichment (6-mer frequency, TF over GST control)"
